Of roughly 8,800 targets only a part is listed; those with a hit were picked by preference. About 0.5% of all pairs of compound and target were hits.
Tests used:
Assay in all cases: log2 fold change, soluble protein after heating vs DMSO (PISA); higher = thermal stabilisation; K562 lysate, 10 uM; active = over 0.2 and 3.5 SD of the protein, either way, in both replicates (recomputed)
alvocidib = compound: CN1CC[C@H](c2c(O)cc(O)c3c(=O)cc(-c4ccccc4Cl)oc23)[C@H](O)C1 [alvocidib]
Method in brief: (§1)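 K562 pellets were dounce-homogenised in PBS pH 7.4 with 1 mM MgCl2, and the crude extract at 1 mg/mL protein was treated with 10 μM compound for 30 min. Aliquots were heated for 3 min across 48°C-58°C, pooled, and brought to 0.5% NP-40 at 4°C; soluble protein was the supernatant after 21,000xg for 90 min. Soluble protein was quantified by TMTpro 16plex LC-MS/MS with channel sums equalised, and reported as log2 fold change in thermal stability against DMSO controls, with values from duplicates.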

Tubastatin A = compound: CN1CCc2c(c3ccccc3n2Cc2ccc(C(=O)NO)cc2)C1 [Tubastatin A]
Method in brief: as §1

[1] = compound: CNC(=O)C1=CC=CC=C1NC2=NC(=NC=C2Cl)NC3=C(C=C(C=C3)N4CCOCC4)OC
Method in brief: as §1

defactinib = compound: CNC(=O)c1ccc(Nc2ncc(C(F)(F)F)c(NCc3nccnc3N(C)S(C)(=O)=O)n2)cc1 [defactinib]
Method in brief: as §1

[2] = compound: CNc1nc(-c2ccc3c(N)n[nH]c3c2)cc(N2C[C@@H](C(=O)NC3CCCCC3)CC[C@H]2C)n1
Method in brief: as §1

encorafenib = compound: COC(=O)N[C@@H](C)CNc1nccc(-c2cn(C(C)C)nc2-c2cc(Cl)cc(NS(C)(=O)=O)c2F)n1 [encorafenib]
Method in brief: as §1

[3] = compound: COC(=O)[C@H](CCSC)NC(=O)C1=C(C=C(C=C1)NC[C@H](CS)N)C2=CC=CC=C2
Method in brief: as §1

alisertib = compound: COc1cc(Nc2ncc3c(n2)-c2ccc(Cl)cc2C(c2c(F)cccc2OC)=NC3)ccc1C(=O)O [alisertib]
Method in brief: as §1

[4] = compound: COc1cc2nc(-c3cc(F)ccc3O)nc(N[C@@H]3CNC[C@H]3C(C)(C)O)c2cc1OC
Method in brief: as §1

gefitinib = compound: COc1cc2ncnc(Nc3ccc(F)c(Cl)c3)c2cc1OCCCN1CCOCC1 [gefitinib]
Method in brief: as §1

Measured: log2 fold change

R3HCC1 (UniProt Q9Y3T6)
inactive: alvocidib -0.019 | Tubastatin A 0.023 | [1] 0.048 | defactinib 0.055 | [2] -0.018 | encorafenib -0.004 | [3] -0.04 | alisertib -0.002 | [4] 0.003 | gefitinib 0.008

RCC1 isoform 2 (UniProt P18754)
inactive: alvocidib 0.012 | Tubastatin A -0.168 | [1] 0.018 | defactinib 0.055 | [2] -0.007 | encorafenib 0.006 | [3] 0.151 | alisertib 0.006 | [4] -0.017 | gefitinib -0.003

RALGAPB (UniProt Q86X10)
inactive: alvocidib 0.02 | Tubastatin A -0.056 | [1] -0.069 | defactinib 0.026 | [2] 0.012 | encorafenib 0.044 | [3] 0.015 | alisertib 0 | [4] 0.032 | gefitinib -0.007

RAF1 isoform 2 (UniProt P04049)
UniProt P04049, sequence (P04049 whole entry, looked up): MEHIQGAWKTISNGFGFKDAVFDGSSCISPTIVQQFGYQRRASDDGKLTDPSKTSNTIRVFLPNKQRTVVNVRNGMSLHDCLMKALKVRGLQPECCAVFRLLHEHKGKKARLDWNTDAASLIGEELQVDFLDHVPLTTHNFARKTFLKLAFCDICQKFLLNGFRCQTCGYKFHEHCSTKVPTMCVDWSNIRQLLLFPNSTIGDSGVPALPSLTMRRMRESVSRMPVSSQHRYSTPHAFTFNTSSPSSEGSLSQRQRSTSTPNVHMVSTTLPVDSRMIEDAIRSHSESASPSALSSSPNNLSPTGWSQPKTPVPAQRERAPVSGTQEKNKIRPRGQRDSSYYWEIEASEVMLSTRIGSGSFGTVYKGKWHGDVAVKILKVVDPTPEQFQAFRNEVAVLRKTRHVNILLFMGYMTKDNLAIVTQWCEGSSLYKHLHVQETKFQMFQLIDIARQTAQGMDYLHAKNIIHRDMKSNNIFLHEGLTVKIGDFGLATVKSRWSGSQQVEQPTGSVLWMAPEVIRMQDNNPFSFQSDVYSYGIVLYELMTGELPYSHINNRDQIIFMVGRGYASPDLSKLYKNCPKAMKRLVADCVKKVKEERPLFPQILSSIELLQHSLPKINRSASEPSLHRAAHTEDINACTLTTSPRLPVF
inactive: alvocidib 0.048 | Tubastatin A -0.022 | [1] 0.019 | defactinib -0.097 | [2] -0.001 | [3] 0.048 | alisertib -0.007 | [4] 0.052 | gefitinib 0.022
active: encorafenib 1.06

SBF1 isoform 4 (UniProt O95248)
inactive: alvocidib 0.005 | Tubastatin A 0.074 | [1] -0.054 | defactinib 0.022 | [2] -0.099 | encorafenib -0.004 | [3] -0.009 | alisertib 0.238 | [4] 0.008 | gefitinib 0.062

RAB6D (UniProt Q53S08)
inactive: alvocidib -0.029 | Tubastatin A 0.078 | [1] 0.024 | defactinib 0.077 | [2] 0.087 | encorafenib 0.023 | [3] -0.034 | alisertib -0.149 | [4] 0.062 | gefitinib 0.027

RPL37A (UniProt P61513)
inactive: alvocidib 0.159 | Tubastatin A 0.024 | [1] 0.022 | defactinib -0.045 | [2] 0.161 | encorafenib 0.004 | [3] 0.021 | alisertib -0.006 | [4] 0.004 | gefitinib -0.064

RELN (UniProt P78509)
inactive: alvocidib 0.026 | Tubastatin A -0.051 | [1] -0.025 | defactinib 0.055 | [2] -0.016 | encorafenib -0.009 | [3] -0.092 | alisertib -0.014 | [4] 0.141 | gefitinib 0.089

RANBP2 (UniProt P49792)
UniProt P49792, sequence (P49792 whole entry, looked up): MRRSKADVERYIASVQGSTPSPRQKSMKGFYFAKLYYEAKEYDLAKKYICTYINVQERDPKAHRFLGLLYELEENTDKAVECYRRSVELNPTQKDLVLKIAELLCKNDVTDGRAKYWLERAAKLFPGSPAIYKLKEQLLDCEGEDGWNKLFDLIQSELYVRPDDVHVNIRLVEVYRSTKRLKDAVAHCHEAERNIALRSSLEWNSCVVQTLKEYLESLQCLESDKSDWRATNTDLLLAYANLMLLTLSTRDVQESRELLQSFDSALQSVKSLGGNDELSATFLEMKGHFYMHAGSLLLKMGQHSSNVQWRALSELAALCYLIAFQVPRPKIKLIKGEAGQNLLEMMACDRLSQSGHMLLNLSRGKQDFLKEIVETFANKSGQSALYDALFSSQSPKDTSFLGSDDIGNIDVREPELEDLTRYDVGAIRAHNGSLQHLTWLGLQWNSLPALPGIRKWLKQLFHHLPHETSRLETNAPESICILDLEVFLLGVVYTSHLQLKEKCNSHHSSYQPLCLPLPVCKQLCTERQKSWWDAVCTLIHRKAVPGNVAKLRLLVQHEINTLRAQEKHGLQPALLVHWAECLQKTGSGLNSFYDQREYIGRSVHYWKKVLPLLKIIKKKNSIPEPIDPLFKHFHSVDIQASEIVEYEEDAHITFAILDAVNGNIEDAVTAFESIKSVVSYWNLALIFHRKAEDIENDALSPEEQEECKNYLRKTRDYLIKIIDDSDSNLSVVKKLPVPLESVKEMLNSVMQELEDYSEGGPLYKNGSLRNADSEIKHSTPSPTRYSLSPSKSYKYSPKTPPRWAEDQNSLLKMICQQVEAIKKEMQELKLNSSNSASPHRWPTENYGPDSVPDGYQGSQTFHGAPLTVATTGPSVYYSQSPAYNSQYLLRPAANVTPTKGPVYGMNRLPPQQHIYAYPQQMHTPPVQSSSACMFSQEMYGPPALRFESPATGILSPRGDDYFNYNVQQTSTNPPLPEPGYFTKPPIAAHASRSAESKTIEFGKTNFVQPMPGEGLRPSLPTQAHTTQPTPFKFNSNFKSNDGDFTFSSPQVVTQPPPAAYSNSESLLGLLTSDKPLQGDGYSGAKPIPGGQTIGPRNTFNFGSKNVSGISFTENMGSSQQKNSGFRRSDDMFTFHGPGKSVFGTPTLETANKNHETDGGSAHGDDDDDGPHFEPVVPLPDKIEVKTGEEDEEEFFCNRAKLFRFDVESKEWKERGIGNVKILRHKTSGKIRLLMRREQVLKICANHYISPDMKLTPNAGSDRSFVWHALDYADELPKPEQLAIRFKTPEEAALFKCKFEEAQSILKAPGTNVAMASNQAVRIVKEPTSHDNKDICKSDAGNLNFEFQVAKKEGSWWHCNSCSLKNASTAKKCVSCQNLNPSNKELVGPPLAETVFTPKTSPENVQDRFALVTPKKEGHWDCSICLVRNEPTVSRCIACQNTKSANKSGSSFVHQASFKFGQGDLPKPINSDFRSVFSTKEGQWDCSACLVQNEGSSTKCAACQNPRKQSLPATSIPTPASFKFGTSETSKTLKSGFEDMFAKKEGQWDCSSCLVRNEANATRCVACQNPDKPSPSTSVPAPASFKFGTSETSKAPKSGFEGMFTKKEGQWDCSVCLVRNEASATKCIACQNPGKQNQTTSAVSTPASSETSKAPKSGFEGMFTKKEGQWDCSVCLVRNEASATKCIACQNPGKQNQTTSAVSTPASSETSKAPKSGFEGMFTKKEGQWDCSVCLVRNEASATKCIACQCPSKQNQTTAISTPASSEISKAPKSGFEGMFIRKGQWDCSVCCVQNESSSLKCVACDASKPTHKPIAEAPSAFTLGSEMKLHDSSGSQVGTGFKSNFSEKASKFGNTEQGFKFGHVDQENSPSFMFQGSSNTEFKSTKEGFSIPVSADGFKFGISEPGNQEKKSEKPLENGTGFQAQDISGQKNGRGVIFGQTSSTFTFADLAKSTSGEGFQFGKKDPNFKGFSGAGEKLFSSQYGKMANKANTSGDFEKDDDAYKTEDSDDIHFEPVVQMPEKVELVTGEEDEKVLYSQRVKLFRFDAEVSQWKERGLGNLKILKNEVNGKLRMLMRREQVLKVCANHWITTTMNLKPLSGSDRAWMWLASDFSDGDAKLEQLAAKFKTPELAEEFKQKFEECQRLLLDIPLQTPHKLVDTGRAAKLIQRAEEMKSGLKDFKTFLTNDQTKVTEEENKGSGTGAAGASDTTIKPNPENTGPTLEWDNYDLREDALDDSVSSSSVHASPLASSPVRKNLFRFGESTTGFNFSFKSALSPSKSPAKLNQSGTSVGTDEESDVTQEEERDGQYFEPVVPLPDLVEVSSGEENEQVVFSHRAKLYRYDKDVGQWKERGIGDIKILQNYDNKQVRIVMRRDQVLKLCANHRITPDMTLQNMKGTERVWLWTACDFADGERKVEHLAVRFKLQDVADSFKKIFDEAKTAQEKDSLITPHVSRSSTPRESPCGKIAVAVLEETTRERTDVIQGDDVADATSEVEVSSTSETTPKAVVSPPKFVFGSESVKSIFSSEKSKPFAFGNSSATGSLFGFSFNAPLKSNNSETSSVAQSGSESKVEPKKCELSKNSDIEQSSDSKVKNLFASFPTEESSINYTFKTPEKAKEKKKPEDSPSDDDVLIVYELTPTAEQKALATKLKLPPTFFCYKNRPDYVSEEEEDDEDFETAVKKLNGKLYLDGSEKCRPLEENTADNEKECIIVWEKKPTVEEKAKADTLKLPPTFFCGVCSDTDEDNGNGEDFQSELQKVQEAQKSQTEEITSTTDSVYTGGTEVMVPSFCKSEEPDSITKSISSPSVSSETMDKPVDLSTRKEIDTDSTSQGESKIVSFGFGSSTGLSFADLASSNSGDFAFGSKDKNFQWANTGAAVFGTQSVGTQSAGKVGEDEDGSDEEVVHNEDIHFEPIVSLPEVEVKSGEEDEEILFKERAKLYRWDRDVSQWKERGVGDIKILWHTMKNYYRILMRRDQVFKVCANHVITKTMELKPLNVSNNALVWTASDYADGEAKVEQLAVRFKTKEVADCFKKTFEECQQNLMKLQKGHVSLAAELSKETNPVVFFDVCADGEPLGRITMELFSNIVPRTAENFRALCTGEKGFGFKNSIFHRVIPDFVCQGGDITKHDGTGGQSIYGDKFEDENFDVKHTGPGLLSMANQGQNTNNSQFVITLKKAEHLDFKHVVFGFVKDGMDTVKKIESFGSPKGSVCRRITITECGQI
inactive: alvocidib -0.001 | Tubastatin A -0.169 | [1] 0.011 | defactinib 0.004 | [2] -0.041 | encorafenib 0.038 | [3] 0.042 | alisertib -0.01 | [4] 0 | gefitinib -0.013

RNF213, A0A0A0MTC1
inactive: alvocidib -0.003 | Tubastatin A -0.081 | [1] 0.023 | defactinib -0.02 | [2] -0.04 | encorafenib 0.054 | [3] -0.061 | alisertib 0.013 | [4] 0.012 | gefitinib -0.012

RPS29 (UniProt P62273)
inactive: alvocidib 0.23 | Tubastatin A -0.052 | [1] -0.029 | defactinib -0.027 | [2] 0.081 | encorafenib -0.062 | [3] 0.151 | alisertib -0.278 | [4] 0.032 | gefitinib -0.138

RMC1 (UniProt Q96DM3)
inactive: alvocidib -0.041 | Tubastatin A -0.019 | [1] 0.019 | defactinib 0.049 | [2] -0.019 | encorafenib 0.012 | [3] -0.023 | alisertib 0 | [4] -0.001 | gefitinib 0.005

SCO1 (UniProt O75880)
active: [3] -0.57
inactive: alvocidib 0.002 | Tubastatin A -0.031 | [1] -0.051 | defactinib -0.004 | [2] 0.053 | encorafenib -0.004 | alisertib -0.096 | [4] 0.014 | gefitinib -0.015

RNF40 (UniProt O75150)
inactive: alvocidib -0.003 | Tubastatin A -0.102 | [1] 0.023 | defactinib 0.022 | [2] -0.006 | encorafenib 0.015 | [3] 0.079 | alisertib -0.002 | [4] 0 | gefitinib 0.013

RPLP0P6 (UniProt Q8NHW5)
inactive: alvocidib -0.018 | Tubastatin A 0.015 | [1] -0.001 | defactinib -0.014 | [2] 0.023 | encorafenib 0.001 | [3] 0.018 | alisertib 0.004 | [4] 0.023 | gefitinib -0.019

SAMHD1 (UniProt Q9Y3Z3)
inactive: alvocidib -0.019 | Tubastatin A -0.072 | [1] 0.041 | defactinib -0.021 | [2] -0.015 | encorafenib 0 | [3] 0.099 | alisertib -0.013 | [4] 0.02 | gefitinib 0.044

SDHC (UniProt Q99643)
inactive: alvocidib -0.114 | Tubastatin A -0.056 | [1] 0.047 | defactinib 0.146 | [2] 0.097 | encorafenib 0.034 | [3] 0.055 | alisertib 0.018 | [4] -0.007 | gefitinib 0.011

RBM23 isoform 2 (UniProt Q86U06)
UniProt Q86U06, sequence (Q86U06 whole entry, looked up): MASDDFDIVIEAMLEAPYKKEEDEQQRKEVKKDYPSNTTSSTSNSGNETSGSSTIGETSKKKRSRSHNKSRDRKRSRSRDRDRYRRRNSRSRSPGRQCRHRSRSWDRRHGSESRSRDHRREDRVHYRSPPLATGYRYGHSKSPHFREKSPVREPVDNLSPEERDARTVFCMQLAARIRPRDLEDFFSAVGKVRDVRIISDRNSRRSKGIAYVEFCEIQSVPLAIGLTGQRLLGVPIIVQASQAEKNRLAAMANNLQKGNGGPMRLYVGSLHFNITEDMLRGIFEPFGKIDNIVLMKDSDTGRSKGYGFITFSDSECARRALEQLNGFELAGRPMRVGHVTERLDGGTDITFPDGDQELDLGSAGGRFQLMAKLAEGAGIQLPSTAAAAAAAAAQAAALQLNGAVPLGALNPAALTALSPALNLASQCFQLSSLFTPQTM
inactive: alvocidib -0.056 | Tubastatin A -0.084 | [1] 0.133 | defactinib -0.037 | [2] 0.181 | encorafenib 0.335 | [3] -0.003 | alisertib 0.11 | [4] 0.137 | gefitinib 0.057

REEP6 (UniProt Q96HR9)
inactive: alvocidib -0.089 | Tubastatin A 0.045 | [1] 0.02 | defactinib 0.056 | [2] -0.013 | encorafenib 0.076 | [3] -0.025 | alisertib 0.032 | [4] -0.036 | gefitinib -0.175

RBM4 (UniProt Q9BWF3)
UniProt Q9BWF3, sequence (Q9BWF3 whole entry, looked up): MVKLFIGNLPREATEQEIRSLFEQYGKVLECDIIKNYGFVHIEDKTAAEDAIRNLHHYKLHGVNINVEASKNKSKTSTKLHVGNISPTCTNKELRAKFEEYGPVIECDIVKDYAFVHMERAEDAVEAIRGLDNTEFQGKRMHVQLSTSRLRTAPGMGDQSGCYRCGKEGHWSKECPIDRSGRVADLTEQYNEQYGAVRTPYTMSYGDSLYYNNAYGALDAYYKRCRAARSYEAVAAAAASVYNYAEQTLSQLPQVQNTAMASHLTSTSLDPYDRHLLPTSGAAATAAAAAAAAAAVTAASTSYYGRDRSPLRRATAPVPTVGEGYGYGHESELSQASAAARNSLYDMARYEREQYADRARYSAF
inactive: alvocidib 0.16 | Tubastatin A -0.168 | [1] 0.013 | defactinib -0.011 | [2] -0.088 | encorafenib 0.089 | [3] -0.066 | alisertib 0.037 | [4] 0.006 | gefitinib -0.004

REXO4 (UniProt Q9GZR2)
UniProt Q9GZR2, sequence (Q9GZR2 whole entry, looked up): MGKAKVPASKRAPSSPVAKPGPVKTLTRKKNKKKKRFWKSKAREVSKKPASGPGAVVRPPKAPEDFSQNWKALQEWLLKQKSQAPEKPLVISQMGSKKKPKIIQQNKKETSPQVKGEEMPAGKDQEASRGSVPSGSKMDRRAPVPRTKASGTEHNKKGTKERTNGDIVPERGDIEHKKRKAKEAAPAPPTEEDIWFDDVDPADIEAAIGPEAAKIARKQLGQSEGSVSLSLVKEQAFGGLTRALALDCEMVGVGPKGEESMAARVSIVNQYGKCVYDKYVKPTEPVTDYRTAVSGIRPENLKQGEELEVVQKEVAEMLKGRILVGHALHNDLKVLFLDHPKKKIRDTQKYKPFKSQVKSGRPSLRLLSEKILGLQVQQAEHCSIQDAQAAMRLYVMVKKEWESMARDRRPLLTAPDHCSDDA
inactive: alvocidib 0.089 | Tubastatin A -0.108 | [1] 0.026 | defactinib 0.013 | [2] 0.032 | encorafenib -0.007 | [3] 0.08 | alisertib -0.008 | [4] 0.024 | gefitinib -0.029

RPS9 (UniProt P46781)
inactive: alvocidib 0.053 | Tubastatin A 0.006 | [1] -0.036 | defactinib -0.064 | [2] 0.006 | encorafenib -0.022 | [3] 0.065 | alisertib 0.004 | [4] -0.003 | gefitinib -0.033

SEC16A isoform 5 (UniProt O15027)
inactive: alvocidib -0.005 | Tubastatin A -0.09 | [1] 0.011 | defactinib -0.014 | [2] -0.002 | encorafenib 0.011 | [3] 0.01 | alisertib -0.001 | [4] 0.013 | gefitinib 0.014

SCAF1 (UniProt Q9H7N4)
inactive: alvocidib 0.054 | Tubastatin A 0.034 | [1] -0.051 | defactinib 0.046 | [2] 0.051 | encorafenib -0.028 | [3] -0.066 | alisertib 0.128 | [4] -0.02 | gefitinib 0.129

SAR1B (UniProt Q9Y6B6)
inactive: alvocidib 0.032 | Tubastatin A 0.176 | [1] 0.199 | defactinib 0.05 | [2] 0.147 | encorafenib 0.203 | [3] 0.052 | alisertib 0.128 | [4] 0.145 | gefitinib 0.015

REL isoform 2 (UniProt Q04864)
inactive: alvocidib 0.061 | Tubastatin A -0.126 | [1] 0.003 | defactinib 0.023 | [2] -0.056 | encorafenib 0.012 | [3] 0.029 | alisertib -0.003 | [4] -0.019 | gefitinib 0.029

RAD50 isoform 2 (UniProt Q92878)
inactive: alvocidib 0.023 | Tubastatin A -0.137 | [1] 0.008 | defactinib 0.026 | [2] -0.04 | encorafenib 0.006 | [3] 0.108 | alisertib 0.002 | [4] 0.001 | gefitinib -0.016

RPS6KA5 (UniProt O75582)
inactive: alvocidib 0.193 | Tubastatin A -0.239 | [1] 0.009 | defactinib 0.019 | [2] 0.072 | encorafenib 0.054 | [3] -0.005 | alisertib 0.041 | [4] 0.104 | gefitinib 0.11

RAC2 (UniProt P15153)
inactive: alvocidib 0.047 | Tubastatin A -0.086 | [1] 0.082 | defactinib 0.007 | [2] 0.06 | encorafenib -0.022 | [3] -0.001 | alisertib 0.051 | [4] 0.056 | gefitinib 0.016

RECQL5 (UniProt O94762)
inactive: alvocidib 0.057 | Tubastatin A -0.053 | [1] -0.071 | defactinib 0.068 | [2] 0.074 | encorafenib 0.225 | [3] 0.016 | alisertib -0.003 | [4] 0.09 | gefitinib 0.03

From the supplement of paper PMC10849652
